Assay outcomes as filed in PubChem BioAssay.
Only some compounds are listed: those with a hit (about 2.4% of all), similar ones and a draw of the others.
Epigenetic derep = epigenetic control regulation, reporter derepression | murine LDR cells, GFP reporter derepression, 30 h | Potency, µM (series often up to 53.9 µM), without a hit: top-dose GFP activation, usual class: activators | 280,000 compounds, 0.2% hits | AID 1865; note: % of control where 0% means no effect; nearly all actives have a fitted effect of over 60% in size
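Readout is the number of GFP-expressing murine LDR cells, counted by cytometry following washing. Cells were treated with compound for 30 h at 37 C; the stably integrated CMV-GFP locus is normally silent.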
A549 viability = A549 cytotoxicity, counter-screen for Nrf2 inhibitors; A549 ARE-Fluc cells, CellTiter-Fluor viability, 18-24 h; Potency, µM (highest dose often 46 µM), for the others: at the top dose activity change, negative = cytotoxicity, most hits filed as inhibitors; 390,000 compounds, 0.16% hits; note: % is set by controls: 0 for no effect and ±100 for the full control effect
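A549 ARE_Fluc cells in 5% FBS OPTI-MEM were exposed to compounds in concentration-response for 18-24 h at 37 deg C. Viability was read by CellTiter-Fluor fluorescence (Ex 405/Em 525) after 30 min, before the luciferase read.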
Nrf2 ARE act = activates Nrf2 signaling; AREc32 ARE-luciferase reporter (MCF7-derived line), luminescence, 24 h; AID 624171; Potency, µM (highest dose often 46.1 µM), inactives show top-dose activation, most hits filed as activators; 410,000 compounds, 0.31% hits; note: % of control where 0% means no effect; nearly all actives have a fitted effect of over 65% in size
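Reporter line AREc32 (ARE-Fluc), seeded overnight in OPTI-MEM with 5% FBS; compound pin-transferred, 24 hr at 37 deg C, 5% CO2; luminescent read-out.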
PINK1 expr mod = changes PINK1 expression; Potency, µM (top dose mostly 76.6 µM), for the others: at the top dose activation (PINK1 increase), hits mostly activators; PINK1 immunofluorescence, high-content cytometry, 24 h; 410,000 compounds, 0.2% hits; active = well fitted activation curve with a large enough effect; inconclusive = small, poorly fitted or top-dose-only effect; cell line not stated here; note: % of control where 0% means no effect; nearly all actives have a fitted effect of over 65% in size
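Fluorescence from anti-PINK1 antibody, together with nuclear and cell stains, was scanned on a laser-scanning cytometer. Before staining, stable-line cells were incubated 24 hours with compounds at 5 concentrations; primary antibody 12 h at 10 degrees C.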
Nrf2 inh = inhibitors of Nrf2 signaling | A549 ARE-Fluc reporter, luciferase luminescence, 18-24 h | Potency, µM (doses to about 46 µM), without a hit: at the top dose activity change, negative = inhibition, most hits filed as inhibitors | 360,000 compounds, 2.1% hits | AID 504444; note: % is set by controls: 0 for no effect and ±100 for the full control effect; nearly all actives have a fitted effect of over 60% in size
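A549 ARE_Fluc cells (5000/well, 5% FBS OPTI-MEM) pre-incubated 2 h, then treated with compounds 18-24 h at 37C/5% CO2 in concentration-response. CellTiter-Fluor viability read first; BugLite luciferase luminescence after 15 min at room temperature gives Nrf2 activity.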
* = called active by the depositor; ? = inconclusive; nt = no result given; [ ] = dose if it differs, or a comment. Unless noted, calls come from the whole dose curve; as a rule, active = well fitted curve in the direction sought with a large enough effect; inconclusive = small, poorly fitted or top-dose-only effect, or another doubt; inactive = no such curve, though single readings can be large; an effect the other way counts as inactive or inconclusive. Potency is the fitted concentration of half-maximal effect.

SMILES	Epigenetic derep	A549 viability	Nrf2 ARE act	PINK1 expr mod	Nrf2 inh
CC(NC(=O)c1cnn2c1NC(=C1CC1)C=C2C(F)F)c1ccncc1 (configuration not stated)	nt	nt	nt	-1%	nt
Cc1cc(C(=O)Nc2cccc(-c3nc(CNC(=O)c4ccccc4C(F)(F)F)c(C)o3)c2)c(C)o1	nt	nt	nt	2%	nt
O=C(Nc1ccc(Br)c(Cl)c1)C1CC1	-3%	-10%	2%	1%	15µM*
Brc1ccc2ncnc(Nc3ccc(N4CCOCC4)cc3)c2c1	0%	-18%	2%	-2%	12µM*
Cn1cccc1-c1nc2ccc(NC(=O)c3cccs3)cc2[nH]1	-1%	-14%	3%	1%	18µM*
CCCc1cc(=O)n2c([nH]c3ccccc32)c1C#N	1%	-24%	0%	4%[38.3 µM]	15µM*
CCN1/C(=C/c2ccc3ccccc3[n+]2CC)C=Cc2ccccc21	?	9.2µM*	-2%	?	2.9µM*
c1ccc(-c2cn(-c3ccccc3)c3[n+]2CCCS3)cc1	6%	-10%	0%	1%	9.2µM*
COc1ccc(C(=O)Nc2cccc(-c3cn4ccsc4n3)c2)cc1OC	0%	5%	6%	3%	nt
Cc1oc2ccc(O)cc2c1C(=O)c1ccc([N+](=O)[O-])cc1	-2%	0%	7%	1%	?
Cc1ccc(S(=O)(=O)N(C)C)cc1NC(=O)CN1CCN(Cc2ccccc2)CC1	-3%	2%	0%	1%	-7%
c1ccc2oc(Cc3ccc(Cc4nc5ccccc5o4)cc3)nc2c1	0%	-18%	0%	1%	26µM*
COc1ccc2nc(NC(=O)C3CCN(S(=O)(=O)c4cccc5nsnc45)CC3)sc2c1	-2%	-20%	0%	-2%	16µM*
O=C(Cc1ccccc1)N/N=C/c1ccc(-c2ccc([N+](=O)[O-])cc2)o1	?	3%	0%	7.9µM*	-7%
CCOc1ccc(OCC)c(NC(=O)CSc2nc3ccccc3c(=O)n2C)c1	0%	-29%	0%	4%	10µM*
Cn1nc(C(F)(F)F)c(C#N)c1N1CCN(c2ccc(F)cc2)CC1	-1%	-3%	0%	-2%	12µM*
COc1ccc2c(c1)C(=O)[C@@H](OC(=O)NC1CCCC1)[C@H](c1ccc(OC)c(Br)c1)O2	0%	nt	nt	nt	nt
CCCc1cc(C(=O)Nc2c(C)nn(Cc3ccc(Cl)c(Cl)c3)c2C)no1	-2%	-15%	4%	0%	16µM*
NC(=O)c1ccc(NC(=O)c2ccc(CN3CCOCC3)cc2)cc1	0%	2%	0%	1%	4%
O=C(Nc1ccc(Cl)cc1)c1ccc(CN2CCc3ccccc3C2)cc1	nt	-9%	5%	8%	?
O=C(CN(c1cccc(Cl)c1)S(=O)(=O)c1ccc(Cl)cc1)NCc1ccccn1	nt	?	2%	3%	21µM*
CC(=O)N1c2ccc(S(=O)(=O)N3CCC(C(=O)N4CCCC(C)C4)CC3)cc2CC1C (configuration not stated)	nt	-8%	0%	-1%	16µM*
Cc1ccc(-c2nc(C=Nc3ccc(O)cc3)c(O)o2)cc1	?	?	6.3µM*	3%	16%
COC(=O)c1ccc2nc(-c3ccc(C)cc3)c(Cc3ccc(C)cc3)n2c1	nt	nt	11%	11%	nt
O=S(=O)(Nc1nc2ccccc2nc1NCc1ccco1)c1ccccc1	-1%	4%	8%	-1%	-22%
SMILES	Epigenetic derep	A549 viability	Nrf2 ARE act	PINK1 expr mod	Nrf2 inh
Cc1ccc(S(=O)(=O)N(C)C)cc1NC(=O)c1cc(C(C)(C)C)nn1Cc1ccccc1	0%	5%	2%	3%	10µM*
CC(=O)N1c2ccc(S(=O)(=O)NCC3CCC(C(=O)NC4CCC(C)CC4)CC3)cc2CC1C (configuration not stated)	nt	3%	0%	1%	16µM*
Cc1cc(C(=O)CSc2nc(N)cc(N)n2)c(C)n1CC1CCCO1 (configuration not stated)	nt	-6%	0%	-2%	?
CN(C(=O)c1nc(-c2cccc(F)c2)n2c1CCCCC2)c1ccccc1F	1%	10%	4%	0%	?
COc1ccc(C(=O)Nc2cc3c(oc2=O)CCCC3=O)cc1	0%	0%	0%	-1%	?
CCC(=O)N1c2ccc(S(=O)(=O)NCCc3ccc(OC)c(OC)c3)cc2CC1C (configuration not stated)	nt	2%	0%	-1%	?
O=C(Cc1cccc(F)c1)NO	nt	nt	nt	1%	nt
C=Cc1cc2c(s1)c1cnn(Cc3ccccc3F)c(=O)c1n2C	nt	-5%	nt	nt	-4%
Cc1nc(N2CCN(Cc3ccc4c(c3)OCO4)CC2)nc2c1C(=O)CC(c1ccco1)C2 (configuration not stated)	-1%	-12%	3%	-2%[38.3 µM]	12µM*
COc1ccc(-c2nc3cc(C)ccc3cc2CN(C(=O)c2ccc(C)s2)C2CC2)cc1OC	nt	nt	nt	-1%	nt
COc1ccc(-n2c(=O)c(-c3cccs3)nc3cnc(Nc4ccccc4)nc32)cc1	nt	nt	nt	4.5µM*	nt
Cc1cc(N)ccc1NC(=O)c1ccccc1	-1%	-11%	0%	-3%	14%
CCOC(=O)CC(C)(C)/C(C)=N/Nc1ccc([N+](=O)[O-])cc1[N+](=O)[O-]	-2%	?	6%	1%	18µM*
COc1cc(OC)nc(NC(=S)NC(=O)c2ccccc2)n1	-3%	25%	11µM*	-1%	11%
Cc1cc(C(=O)NCC2CCC3(CCN(Cc4ccc5ccccc5c4)CC3)O2)n(C)n1 (configuration not stated)	nt	nt	nt	1%	nt
Cc1ccc(NC(=O)CSc2nc(-c3ccc(F)cc3)cc(C(F)(F)F)c2C#N)cc1	?	-1%	-1%	1%	6%
Cc1ccc(-c2nc(CSCC(=O)N3CCN(c4ccccn4)CC3)c(C)o2)cc1	0%	-19%	1%	3%	16µM*
CC(C)(C)C(=O)c1sc2nc(-c3cccs3)cc(C(F)(F)F)c2c1N	11µM*	nt	20%	10%	?
CCCCn1c(Cl)nc2c1c(=O)n(C)c(=O)n2C	0%	-10%	0%	-2%	4%
O=C(Nc1nc2ccccc2s1)c1ccc([N+](=O)[O-])o1	nt	-5%	3.5µM*	0%	?
CCN1CCOC(=O)C1CC(=O)Nc1ccc(Br)cc1 (configuration not stated)	0%	-1%	3%	1%	-1%
Cc1ccc(-c2nc(CSCC(=O)N3CCN(C(=O)c4ccco4)CC3)c(C)o2)cc1	-3%	-7%	0%	1%	-27%
